What all share (test): protein-binding microarray (PBM); PBM: ~300 nM protein, 6 mM HEPES pH 7.8, 80 mM KCl, 0.5 mM EDTA, 0.5 mM EGTA, 6% glycerol, 35 ng/ul poly-dIdC, 1% milk, 1 h, room temperature; Ap Aiptasia and Nv Nematostella (sea anemones) / Co Capsaspora / Aq Amphimedon (sponge) / Dm Drosophila / Hu human; RHD is the Rel homology domain; high values mean tight binding
What all share (settings): dsDNA, one strand shown

For one test, the target named is T1, GST-Ap-NF-kB RHD (Exaiptasia pallida (Aiptasia), UniProt A0A913YAJ5 2-422).
T1 sequence: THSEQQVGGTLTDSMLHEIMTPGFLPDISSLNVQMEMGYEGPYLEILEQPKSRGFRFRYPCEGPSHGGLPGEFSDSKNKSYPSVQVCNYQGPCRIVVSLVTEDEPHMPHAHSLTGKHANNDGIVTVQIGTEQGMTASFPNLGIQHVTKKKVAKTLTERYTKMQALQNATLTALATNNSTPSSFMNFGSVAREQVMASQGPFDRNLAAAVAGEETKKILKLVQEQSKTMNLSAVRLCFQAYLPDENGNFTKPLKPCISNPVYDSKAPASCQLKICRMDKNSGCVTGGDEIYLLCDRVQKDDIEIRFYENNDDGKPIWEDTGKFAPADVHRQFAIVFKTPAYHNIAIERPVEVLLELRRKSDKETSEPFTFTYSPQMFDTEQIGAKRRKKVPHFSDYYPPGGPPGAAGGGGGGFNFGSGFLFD

For test [1], the target named is T2, GST-Nv-NF-kB (Cys allele) (Nematostella vectensis, UniProt E5G601 2-411).
T2 sequence: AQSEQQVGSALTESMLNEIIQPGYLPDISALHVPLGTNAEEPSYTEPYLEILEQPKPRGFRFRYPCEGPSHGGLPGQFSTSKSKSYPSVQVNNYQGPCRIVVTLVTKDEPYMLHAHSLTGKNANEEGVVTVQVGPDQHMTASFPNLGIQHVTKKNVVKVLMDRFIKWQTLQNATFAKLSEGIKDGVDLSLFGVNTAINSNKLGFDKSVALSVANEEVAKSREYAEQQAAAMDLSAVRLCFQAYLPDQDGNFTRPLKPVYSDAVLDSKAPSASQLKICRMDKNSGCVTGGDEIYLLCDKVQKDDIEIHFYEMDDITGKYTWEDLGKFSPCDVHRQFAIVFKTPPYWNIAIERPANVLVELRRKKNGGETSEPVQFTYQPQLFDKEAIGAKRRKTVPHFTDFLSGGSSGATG

Another test deals with T3, GST-Dm-Relish (Drosophila melanogaster, UniProt Q94527 99-473).
T3 sequence: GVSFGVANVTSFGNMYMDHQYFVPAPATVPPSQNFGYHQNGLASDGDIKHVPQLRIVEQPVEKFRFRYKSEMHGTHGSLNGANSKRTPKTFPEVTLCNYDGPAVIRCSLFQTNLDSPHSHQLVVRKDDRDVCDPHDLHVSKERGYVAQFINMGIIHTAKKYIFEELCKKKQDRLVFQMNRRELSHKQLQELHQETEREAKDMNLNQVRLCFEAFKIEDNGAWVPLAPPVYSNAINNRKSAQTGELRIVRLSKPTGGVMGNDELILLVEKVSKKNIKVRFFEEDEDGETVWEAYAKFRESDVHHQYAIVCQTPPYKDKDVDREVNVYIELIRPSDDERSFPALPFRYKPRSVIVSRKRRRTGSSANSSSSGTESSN

For a further test, the target named is T4, GST-Aq-NF-kB (Amphimedon queenslandica, UniProt A9Y5G7 2-389).
T4 sequence: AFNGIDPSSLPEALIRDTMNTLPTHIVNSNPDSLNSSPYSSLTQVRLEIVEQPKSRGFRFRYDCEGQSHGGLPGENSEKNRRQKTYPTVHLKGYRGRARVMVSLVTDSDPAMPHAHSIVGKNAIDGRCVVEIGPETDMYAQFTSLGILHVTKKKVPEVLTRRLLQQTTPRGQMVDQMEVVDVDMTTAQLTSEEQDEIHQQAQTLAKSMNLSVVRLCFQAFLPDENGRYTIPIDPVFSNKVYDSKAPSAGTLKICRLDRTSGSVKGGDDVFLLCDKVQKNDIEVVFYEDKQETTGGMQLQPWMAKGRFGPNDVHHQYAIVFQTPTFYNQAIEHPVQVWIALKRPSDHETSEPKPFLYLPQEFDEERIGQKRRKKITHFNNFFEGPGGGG

In another test the target is T5, GST-Co-NF-kB (Capsaspora owczarzaki, UniProt F1ARL5 200-546).
T5 sequence: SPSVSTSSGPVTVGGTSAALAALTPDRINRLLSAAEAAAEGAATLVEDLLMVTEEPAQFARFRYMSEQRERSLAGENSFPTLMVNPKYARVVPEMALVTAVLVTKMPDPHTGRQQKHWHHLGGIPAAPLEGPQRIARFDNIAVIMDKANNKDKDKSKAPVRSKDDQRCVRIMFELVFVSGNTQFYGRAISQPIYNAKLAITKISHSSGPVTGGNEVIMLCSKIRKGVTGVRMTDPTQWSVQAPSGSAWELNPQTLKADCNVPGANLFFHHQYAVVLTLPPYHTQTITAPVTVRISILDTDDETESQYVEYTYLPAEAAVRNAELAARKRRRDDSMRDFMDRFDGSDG

Results on 15 sequences are retold here after PMC5700166.

Take “CCGATTAACATCAGGAAAACCCATGATGTTAATCGGGTCTTGATTCGCTTGACGCTGCTG”: the binding signal with GST-Ap-NF-kB RHD worked out at 2.63 z-score; in test [1], 2.25 z-score; with GST-Dm-Relish, 4.78 z-score; with GST-Aq-NF-kB, 4.02 z-score.

As to “CCGATTAACATCAGGCGTCCCCCTGATGTTAATCGGGTCTTGATTCGCTTGACGCTGCTG”, the binding signal is 5.61 z-score with GST-Ap-NF-kB RHD; 5.07 z-score in test [1]; 4.12 z-score in the test with GST-Co-NF-kB; 3.92 z-score with GST-Dm-Relish; 4.77 z-score in the test with GST-Aq-NF-kB.

As to “CCGATTAACATCACATTGTCCCCTGATGTTAATCGGGTCTTGATTCGCTTGACGCTGCTG”, the binding signal with GST-Ap-NF-kB RHD turned out to be 4.03 z-score; in test [1] it was 4.18 z-score; with GST-Co-NF-kB it was 4.12 z-score; with GST-Dm-Relish, 1.73 z-score; with GST-Aq-NF-kB, 3.26 z-score.

Turning to “CCGATTAACATCACGGCAATCCCTGATGTTAATCGGGTCTTGATTCGCTTGACGCTGCTG”, the binding signal with GST-Ap-NF-kB RHD stood at 1.5 z-score; in test [1] it was 1.21 z-score; in the test with GST-Dm-Relish, 2.64 z-score; with GST-Aq-NF-kB it was 2.66 z-score.

On to “CCGATTAACATCAGGGGAGAAAATGATGTTAATCGGGTCTTGATTCGCTTGACGCTGCTG”, for which the binding signal stood at 4.25 z-score with GST-Ap-NF-kB RHD; 5.5 z-score in test [1]; 8.56 z-score with GST-Co-NF-kB; 2.26 z-score in the test with GST-Dm-Relish; 3.89 z-score in the test with GST-Aq-NF-kB.

With “CCGATTAACATCAGGAACGCCCCTGATGTTAATCGGGTCTTGATTCGCTTGACGCTGCTG”, the binding signal was found to be 3.09 z-score in the test with GST-Ap-NF-kB RHD, 3.22 z-score in test [1], 2.09 z-score in the test with GST-Dm-Relish and 5.42 z-score with GST-Aq-NF-kB.

As for “CCGATTAACATCAGGGAAAGTAATGATGTTAATCGGGTCTTGATTCGCTTGACGCTGCTG”, the binding signal worked out at 3.01 z-score with GST-Ap-NF-kB RHD; 4.93 z-score in test [1]; 3.38 z-score in the test with GST-Co-NF-kB; 2.08 z-score with GST-Dm-Relish; 4.25 z-score with GST-Aq-NF-kB.

Regarding “CCGATTAACATCAGGGAATATTATGATGTTAATCGGGTCTTGATTCGCTTGACGCTGCTG”, the binding signal was 5.06 z-score with GST-Ap-NF-kB RHD; 5.86 z-score in test [1]; 3.81 z-score with GST-Co-NF-kB; 3 z-score in the test with GST-Dm-Relish; 5.75 z-score with GST-Aq-NF-kB.

Regarding “CCGATTAACATCAGGAAGTCCCATGATGTTAATCGGGTCTTGATTCGCTTGACGCTGCTG”, the binding signal is 4.82 z-score with GST-Ap-NF-kB RHD, 5.32 z-score in test [1], 6.71 z-score in the test with GST-Dm-Relish and 4.99 z-score with GST-Aq-NF-kB.

Turning to “CCGATTAACATCAGACCTTCCCCTGATGTTAATCGGGTCTTGATTCGCTTGACGCTGCTG”, the binding signal with GST-Ap-NF-kB RHD amounted to 4.8 z-score; in test [1] it was 4.93 z-score; with GST-Co-NF-kB it was 4.12 z-score; in the test with GST-Dm-Relish, 4.54 z-score; with GST-Aq-NF-kB, 5.13 z-score.

As for “CCGATTAACATCAGGGATTTACCTGATGTTAATCGGGTCTTGATTCGCTTGACGCTGCTG”, the binding signal in the test with GST-Ap-NF-kB RHD turned out to be 4.76 z-score; in test [1], 5.65 z-score; in the test with GST-Dm-Relish it was 9.23 z-score; with GST-Aq-NF-kB it was 6.8 z-score.

In the case of “CCGATTAACATCACGGAATTACCTGATGTTAATCGGGTCTTGATTCGCTTGACGCTGCTG”, the binding signal with GST-Ap-NF-kB RHD amounted to 1.02 z-score; in test [1], 1.63 z-score; in the test with GST-Dm-Relish it was 3.44 z-score; with GST-Aq-NF-kB, 3.88 z-score.

Take “CCGATTAACATCAGGAAAACACCTGATGTTAATCGGGTCTTGATTCGCTTGACGCTGCTG”: the binding signal with GST-Ap-NF-kB RHD was found to be 2.56 z-score; in test [1], 3.6 z-score; with GST-Dm-Relish, 3.1 z-score; in the test with GST-Aq-NF-kB it was 5.13 z-score.

On to “CCGATTAACATCAGGTATTTTTATGATGTTAATCGGGTCTTGATTCGCTTGACGCTGCTG”, for which the binding signal is 1.27 z-score in the test with GST-Ap-NF-kB RHD, 2.01 z-score in test [1], 3.8 z-score with GST-Dm-Relish and 2.77 z-score with GST-Aq-NF-kB.

For the sequence “CCGATTAACATCAGAAAATGCCCTGATGTTAATCGGGTCTTGATTCGCTTGACGCTGCTG”, the binding signal in the test with GST-Ap-NF-kB RHD turned out to be 1.93 z-score; in test [1], 2.33 z-score; with GST-Dm-Relish, 2.42 z-score; with GST-Aq-NF-kB it was 3.47 z-score.
